Experimental data taken from article PMC7862700, “An all-to-all approach to the identification of sequence-specific readers for epigenetic DNA modifications on cytosine”.

Key:
Assay in all cases: DAPPL (digital affinity profiling via proximity ligation, sequencing); 10 mM Tris-HCl pH 7.5, 50 mM NaCl, 1 mM DTT, 4% glycerol, room temperature, 30 min; GST-TFs on glutathione beads, 16-mer random dsDNA library, 0.1% formaldehyde crosslink after washing; high values mean tight binding
FEV = biological target: T1, FEV (Homo sapiens, UniProt Q99581 1-238); conditions: protein: recombinant; tags: N-terminal GST; dsDNA, one strand shown
T1 sequence: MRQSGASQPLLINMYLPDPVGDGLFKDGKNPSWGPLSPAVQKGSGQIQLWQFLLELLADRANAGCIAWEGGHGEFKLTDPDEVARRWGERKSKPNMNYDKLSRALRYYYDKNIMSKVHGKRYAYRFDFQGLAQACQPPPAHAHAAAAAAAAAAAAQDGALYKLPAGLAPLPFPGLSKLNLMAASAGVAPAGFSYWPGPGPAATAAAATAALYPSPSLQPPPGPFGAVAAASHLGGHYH
Procedure, shortened: (§1)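 After expression in yeast as GST fusions, human transcription factors were bound to glutathione beads, DNA-barcoded and mixed with a tag-only sample. The pools were incubated with 200 nmole of a 16-mer random double-stranded DNA library in Tris/NaCl/DTT/glycerol buffer (30 min, room temperature), washed and crosslinked with 0.1% formaldehyde. Proximity ligation with BsaI/T4 ligase ran for 1 h at 37 °C, before PCR amplification and sequencing on an Illumina NextSeq500. Binding signal is a hexamer's read frequency for a factor divided by its frequency for the tag-only sample.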

ETV5 = ETV5 (Homo sapiens, UniProt P41161 1-510); conditions: protein: recombinant; tags: N-terminal GST; dsDNA, one strand shown
Procedure, shortened: as §1

HSF1 = HSF1 (Homo sapiens, UniProt Q00613 1-529); conditions: protein: recombinant; tags: N-terminal GST; chain copies: 3; dsDNA, one strand shown
Procedure, shortened: as §1

SPIC = biological target: T2, SPIC (Homo sapiens, UniProt Q8N5J4 1-248); conditions: protein: recombinant; tags: N-terminal GST; dsDNA, one strand shown
T2 sequence: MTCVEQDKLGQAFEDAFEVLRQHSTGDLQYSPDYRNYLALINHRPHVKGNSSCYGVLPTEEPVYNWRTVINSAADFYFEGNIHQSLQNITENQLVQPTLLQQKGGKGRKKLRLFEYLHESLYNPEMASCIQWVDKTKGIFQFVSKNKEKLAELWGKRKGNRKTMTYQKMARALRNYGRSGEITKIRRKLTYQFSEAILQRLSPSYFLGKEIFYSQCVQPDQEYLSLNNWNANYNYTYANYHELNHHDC
Procedure, shortened: as §1

ELF4 = ELF4 (Homo sapiens, UniProt Q99607 1-663); conditions: protein: recombinant; tags: N-terminal GST; dsDNA, one strand shown
Procedure, shortened: as §1

ELK4 = biological target: T3, ELK4 (Homo sapiens, UniProt P28324-2 1-405); conditions: protein: recombinant; tags: N-terminal GST; dsDNA, one strand shown
T3 sequence: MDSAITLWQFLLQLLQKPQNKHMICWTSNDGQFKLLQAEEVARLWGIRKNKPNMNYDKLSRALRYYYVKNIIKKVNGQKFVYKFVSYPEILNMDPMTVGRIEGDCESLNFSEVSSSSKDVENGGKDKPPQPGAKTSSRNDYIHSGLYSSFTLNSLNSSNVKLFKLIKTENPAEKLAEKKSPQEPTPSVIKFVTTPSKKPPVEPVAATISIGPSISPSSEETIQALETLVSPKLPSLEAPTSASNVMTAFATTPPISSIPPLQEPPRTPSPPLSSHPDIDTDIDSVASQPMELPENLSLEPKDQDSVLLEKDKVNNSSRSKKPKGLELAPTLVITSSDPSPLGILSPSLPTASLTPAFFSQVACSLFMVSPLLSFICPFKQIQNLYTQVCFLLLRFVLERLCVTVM
Procedure, shortened: as §1

ETV2 = biological target: T4, ETV2 (Homo sapiens, UniProt O00321 1-342); conditions: protein: recombinant; tags: N-terminal GST; dsDNA, one strand shown
T4 sequence: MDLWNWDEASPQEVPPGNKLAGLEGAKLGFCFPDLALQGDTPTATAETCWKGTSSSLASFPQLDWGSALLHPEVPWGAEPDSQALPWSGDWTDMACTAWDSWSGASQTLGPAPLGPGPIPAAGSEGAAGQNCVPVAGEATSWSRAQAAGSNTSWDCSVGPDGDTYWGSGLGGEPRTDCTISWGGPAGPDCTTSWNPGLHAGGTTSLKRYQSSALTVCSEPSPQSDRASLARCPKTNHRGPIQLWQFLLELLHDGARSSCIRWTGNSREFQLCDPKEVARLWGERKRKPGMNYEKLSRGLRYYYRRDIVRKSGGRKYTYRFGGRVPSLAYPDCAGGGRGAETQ
Procedure, shortened: as §1

ELF3 = biological target: T5, ELF3 (Homo sapiens, UniProt P78545 1-371); conditions: protein: recombinant; tags: N-terminal GST; dsDNA, one strand shown
T5 sequence: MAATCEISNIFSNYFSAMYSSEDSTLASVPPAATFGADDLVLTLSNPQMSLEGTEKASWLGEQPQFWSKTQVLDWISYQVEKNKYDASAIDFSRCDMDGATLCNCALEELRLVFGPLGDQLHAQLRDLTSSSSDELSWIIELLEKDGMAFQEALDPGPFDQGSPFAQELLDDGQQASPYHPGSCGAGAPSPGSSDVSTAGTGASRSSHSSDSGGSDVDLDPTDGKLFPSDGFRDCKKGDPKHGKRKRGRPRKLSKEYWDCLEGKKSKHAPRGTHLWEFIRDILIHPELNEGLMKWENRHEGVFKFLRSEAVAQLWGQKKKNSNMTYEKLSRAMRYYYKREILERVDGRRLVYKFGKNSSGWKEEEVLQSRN
Procedure, shortened: as §1

CRX = CRX (Homo sapiens, UniProt O43186 1-299); conditions: protein: recombinant; tags: N-terminal GST; dsDNA, one strand shown
Procedure, shortened: as §1

ETV1 = ETV1 (Homo sapiens, UniProt P50549 1-477); conditions: protein: recombinant; tags: N-terminal GST; dsDNA, one strand shown
Procedure, shortened: as §1

ERF = biological target: T6, ERF (Homo sapiens, UniProt P50548 1-548); conditions: protein: recombinant; tags: N-terminal GST; dsDNA, one strand shown
T6 sequence: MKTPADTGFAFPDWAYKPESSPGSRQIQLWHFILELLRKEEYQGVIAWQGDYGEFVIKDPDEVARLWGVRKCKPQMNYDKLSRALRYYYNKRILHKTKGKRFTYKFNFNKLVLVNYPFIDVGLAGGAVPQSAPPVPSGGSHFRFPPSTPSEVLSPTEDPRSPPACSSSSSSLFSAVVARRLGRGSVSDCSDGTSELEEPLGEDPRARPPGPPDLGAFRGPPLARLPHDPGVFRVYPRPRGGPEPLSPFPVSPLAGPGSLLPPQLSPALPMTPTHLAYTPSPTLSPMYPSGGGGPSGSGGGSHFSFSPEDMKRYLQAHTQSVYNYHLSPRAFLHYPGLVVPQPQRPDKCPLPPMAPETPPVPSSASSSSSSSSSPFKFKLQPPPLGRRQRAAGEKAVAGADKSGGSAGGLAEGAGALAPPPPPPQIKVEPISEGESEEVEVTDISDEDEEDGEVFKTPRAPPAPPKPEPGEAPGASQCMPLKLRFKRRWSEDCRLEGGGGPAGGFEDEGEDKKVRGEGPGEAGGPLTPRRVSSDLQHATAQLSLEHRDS
Procedure, shortened: as §1

ETV3L = biological target: T7, ETV3L (Homo sapiens, UniProt Q6ZN32 1-361); conditions: protein: recombinant; tags: N-terminal GST; dsDNA, one strand shown
T7 sequence: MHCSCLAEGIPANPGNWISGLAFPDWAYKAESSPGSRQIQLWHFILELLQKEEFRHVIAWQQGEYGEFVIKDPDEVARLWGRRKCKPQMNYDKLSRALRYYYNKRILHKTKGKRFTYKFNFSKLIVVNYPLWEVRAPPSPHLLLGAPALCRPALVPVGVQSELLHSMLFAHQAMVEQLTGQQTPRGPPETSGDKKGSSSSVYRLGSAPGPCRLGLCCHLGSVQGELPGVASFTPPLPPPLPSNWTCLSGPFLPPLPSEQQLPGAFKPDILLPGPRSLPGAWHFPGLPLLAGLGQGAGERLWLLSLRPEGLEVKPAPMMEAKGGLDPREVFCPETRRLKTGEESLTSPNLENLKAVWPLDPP
Procedure, shortened: as §1

ETS2 = biological target: T8, ETS2 (Homo sapiens, UniProt P15036 1-469); conditions: protein: recombinant; tags: N-terminal GST; dsDNA, one strand shown
T8 sequence: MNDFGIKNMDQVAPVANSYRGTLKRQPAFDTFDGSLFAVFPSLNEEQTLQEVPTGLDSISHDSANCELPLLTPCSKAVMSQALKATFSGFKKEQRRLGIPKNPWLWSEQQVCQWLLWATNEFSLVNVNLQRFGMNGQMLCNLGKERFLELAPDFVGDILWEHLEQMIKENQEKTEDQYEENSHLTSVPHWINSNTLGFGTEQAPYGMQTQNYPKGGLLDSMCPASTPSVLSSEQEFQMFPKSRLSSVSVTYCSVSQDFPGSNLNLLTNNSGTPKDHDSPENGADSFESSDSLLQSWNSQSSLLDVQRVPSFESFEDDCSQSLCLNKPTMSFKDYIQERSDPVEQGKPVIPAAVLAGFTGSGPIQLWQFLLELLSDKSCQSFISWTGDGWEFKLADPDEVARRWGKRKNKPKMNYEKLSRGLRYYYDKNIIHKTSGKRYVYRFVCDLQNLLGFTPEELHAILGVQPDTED
Procedure, shortened: as §1

SPDEF = biological target: T9, SPDEF (Homo sapiens, UniProt O95238 1-335); conditions: protein: recombinant; tags: N-terminal GST; dsDNA, one strand shown
T9 sequence: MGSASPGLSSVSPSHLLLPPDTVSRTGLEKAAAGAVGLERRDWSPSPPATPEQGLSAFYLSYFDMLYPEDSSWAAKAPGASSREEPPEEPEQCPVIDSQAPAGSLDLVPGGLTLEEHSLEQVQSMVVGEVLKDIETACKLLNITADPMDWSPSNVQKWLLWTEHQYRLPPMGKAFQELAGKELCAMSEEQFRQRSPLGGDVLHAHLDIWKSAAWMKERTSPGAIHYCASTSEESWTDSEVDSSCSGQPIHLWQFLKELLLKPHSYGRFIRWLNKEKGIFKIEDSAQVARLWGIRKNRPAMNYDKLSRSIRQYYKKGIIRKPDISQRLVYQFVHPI
Procedure, shortened: as §1

ETV7 = biological target: T10, ETV7 (Homo sapiens, UniProt Q9Y603 1-341); conditions: protein: recombinant; tags: N-terminal GST; dsDNA, one strand shown
T10 sequence: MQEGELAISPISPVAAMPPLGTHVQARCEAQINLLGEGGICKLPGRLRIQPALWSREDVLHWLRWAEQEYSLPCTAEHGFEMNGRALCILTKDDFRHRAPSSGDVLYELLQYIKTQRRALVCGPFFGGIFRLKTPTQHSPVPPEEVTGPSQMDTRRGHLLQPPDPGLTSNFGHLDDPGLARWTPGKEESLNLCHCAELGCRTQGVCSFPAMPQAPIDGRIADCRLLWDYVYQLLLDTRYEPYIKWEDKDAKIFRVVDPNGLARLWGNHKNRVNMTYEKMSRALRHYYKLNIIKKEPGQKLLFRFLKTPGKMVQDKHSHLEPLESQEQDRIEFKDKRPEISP
Procedure, shortened: as §1

ELF5 = biological target: T11, ELF5 (Homo sapiens, UniProt Q9UKW6-2 1-255); conditions: protein: recombinant; tags: N-terminal GST; dsDNA, one strand shown
T11 sequence: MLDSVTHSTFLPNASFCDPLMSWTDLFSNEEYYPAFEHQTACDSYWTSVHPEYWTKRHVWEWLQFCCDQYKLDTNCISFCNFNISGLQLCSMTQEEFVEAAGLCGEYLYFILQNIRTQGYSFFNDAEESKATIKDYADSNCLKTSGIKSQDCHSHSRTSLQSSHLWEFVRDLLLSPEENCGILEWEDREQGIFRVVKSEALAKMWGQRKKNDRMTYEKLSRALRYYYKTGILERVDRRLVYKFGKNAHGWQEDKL
Procedure, shortened: as §1

ETV3 = biological target: T12, ETV3 (Homo sapiens, UniProt P41162-2 1-143); conditions: protein: recombinant; tags: N-terminal GST; dsDNA, one strand shown
T12 sequence: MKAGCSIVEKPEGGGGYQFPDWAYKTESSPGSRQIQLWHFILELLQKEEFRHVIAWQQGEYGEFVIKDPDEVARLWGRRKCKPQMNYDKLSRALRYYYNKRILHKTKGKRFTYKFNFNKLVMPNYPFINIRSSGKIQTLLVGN
Procedure, shortened: as §1

ETV6 = ETV6 (Homo sapiens, UniProt P41212 1-452); conditions: protein: recombinant; tags: N-terminal GST; dsDNA, one strand shown
Procedure, shortened: as §1

Sequence of ELF4 (Q99607 whole entry): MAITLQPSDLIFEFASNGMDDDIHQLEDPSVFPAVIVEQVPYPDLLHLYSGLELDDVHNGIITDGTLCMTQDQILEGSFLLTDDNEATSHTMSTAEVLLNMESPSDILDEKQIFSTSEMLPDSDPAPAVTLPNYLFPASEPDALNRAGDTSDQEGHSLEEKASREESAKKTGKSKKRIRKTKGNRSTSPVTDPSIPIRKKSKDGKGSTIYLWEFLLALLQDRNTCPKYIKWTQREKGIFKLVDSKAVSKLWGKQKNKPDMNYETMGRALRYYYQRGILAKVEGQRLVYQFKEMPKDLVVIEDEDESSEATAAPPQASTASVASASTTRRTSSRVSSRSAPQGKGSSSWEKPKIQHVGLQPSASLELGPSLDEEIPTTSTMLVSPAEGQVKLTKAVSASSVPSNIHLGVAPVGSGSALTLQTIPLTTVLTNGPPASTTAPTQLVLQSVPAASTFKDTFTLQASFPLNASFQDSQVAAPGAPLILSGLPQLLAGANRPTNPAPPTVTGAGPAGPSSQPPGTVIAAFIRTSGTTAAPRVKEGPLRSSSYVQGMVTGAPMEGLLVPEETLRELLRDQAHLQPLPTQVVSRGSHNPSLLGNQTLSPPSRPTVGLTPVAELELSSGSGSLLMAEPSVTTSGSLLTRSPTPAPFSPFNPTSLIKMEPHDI
Sequence of ETV1 (P50549 whole entry): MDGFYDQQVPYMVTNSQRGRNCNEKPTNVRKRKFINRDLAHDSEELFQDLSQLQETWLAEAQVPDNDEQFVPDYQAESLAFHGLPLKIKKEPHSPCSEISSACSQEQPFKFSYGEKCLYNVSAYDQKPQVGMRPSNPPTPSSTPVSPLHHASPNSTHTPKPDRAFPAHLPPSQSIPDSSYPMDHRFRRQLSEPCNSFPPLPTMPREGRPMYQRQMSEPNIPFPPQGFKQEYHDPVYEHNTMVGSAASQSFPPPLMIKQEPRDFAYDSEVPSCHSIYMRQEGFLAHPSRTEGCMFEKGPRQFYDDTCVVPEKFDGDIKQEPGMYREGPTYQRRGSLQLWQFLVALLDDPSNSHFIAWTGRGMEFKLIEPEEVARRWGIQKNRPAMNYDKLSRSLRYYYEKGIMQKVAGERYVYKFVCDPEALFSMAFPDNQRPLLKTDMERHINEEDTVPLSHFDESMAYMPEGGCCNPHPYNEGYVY
Sequence of CRX (O43186 whole entry): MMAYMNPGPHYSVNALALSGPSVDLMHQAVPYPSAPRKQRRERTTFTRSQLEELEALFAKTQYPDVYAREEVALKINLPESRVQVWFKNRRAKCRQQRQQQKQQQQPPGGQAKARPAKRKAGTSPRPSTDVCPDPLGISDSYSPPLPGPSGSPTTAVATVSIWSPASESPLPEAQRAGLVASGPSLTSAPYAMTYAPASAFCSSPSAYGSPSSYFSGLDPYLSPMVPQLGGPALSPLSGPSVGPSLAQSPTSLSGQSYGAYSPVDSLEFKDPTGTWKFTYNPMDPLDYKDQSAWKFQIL
Sequence of ETV6 (P41212 whole entry): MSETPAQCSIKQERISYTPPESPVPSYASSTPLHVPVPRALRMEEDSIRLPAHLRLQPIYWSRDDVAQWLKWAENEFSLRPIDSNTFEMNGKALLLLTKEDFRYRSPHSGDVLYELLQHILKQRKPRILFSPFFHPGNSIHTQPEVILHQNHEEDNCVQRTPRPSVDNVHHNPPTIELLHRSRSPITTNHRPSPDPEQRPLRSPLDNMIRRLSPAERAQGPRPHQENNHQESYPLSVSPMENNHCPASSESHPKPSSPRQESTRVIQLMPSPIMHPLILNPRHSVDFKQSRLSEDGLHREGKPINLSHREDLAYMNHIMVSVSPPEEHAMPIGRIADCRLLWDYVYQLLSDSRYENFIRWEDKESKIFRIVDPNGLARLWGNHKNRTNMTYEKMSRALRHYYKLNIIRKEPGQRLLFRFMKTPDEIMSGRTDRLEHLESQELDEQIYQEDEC
Sequence of ETV5 (P41161 whole entry): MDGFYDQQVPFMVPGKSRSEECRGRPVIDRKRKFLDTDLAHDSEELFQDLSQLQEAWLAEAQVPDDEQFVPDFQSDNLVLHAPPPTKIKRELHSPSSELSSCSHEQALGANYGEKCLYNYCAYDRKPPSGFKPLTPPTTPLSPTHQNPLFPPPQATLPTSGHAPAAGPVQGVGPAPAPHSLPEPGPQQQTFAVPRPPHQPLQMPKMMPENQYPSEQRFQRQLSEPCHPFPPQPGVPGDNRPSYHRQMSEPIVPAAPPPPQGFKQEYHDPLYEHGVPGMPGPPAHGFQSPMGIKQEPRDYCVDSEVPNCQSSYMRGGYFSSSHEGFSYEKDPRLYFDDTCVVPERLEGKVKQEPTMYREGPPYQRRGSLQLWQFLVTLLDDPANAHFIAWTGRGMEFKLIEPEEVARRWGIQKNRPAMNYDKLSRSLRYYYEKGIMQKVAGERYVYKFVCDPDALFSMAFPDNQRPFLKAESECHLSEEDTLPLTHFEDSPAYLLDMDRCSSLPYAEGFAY
Sequence of HSF1 (Q00613 whole entry): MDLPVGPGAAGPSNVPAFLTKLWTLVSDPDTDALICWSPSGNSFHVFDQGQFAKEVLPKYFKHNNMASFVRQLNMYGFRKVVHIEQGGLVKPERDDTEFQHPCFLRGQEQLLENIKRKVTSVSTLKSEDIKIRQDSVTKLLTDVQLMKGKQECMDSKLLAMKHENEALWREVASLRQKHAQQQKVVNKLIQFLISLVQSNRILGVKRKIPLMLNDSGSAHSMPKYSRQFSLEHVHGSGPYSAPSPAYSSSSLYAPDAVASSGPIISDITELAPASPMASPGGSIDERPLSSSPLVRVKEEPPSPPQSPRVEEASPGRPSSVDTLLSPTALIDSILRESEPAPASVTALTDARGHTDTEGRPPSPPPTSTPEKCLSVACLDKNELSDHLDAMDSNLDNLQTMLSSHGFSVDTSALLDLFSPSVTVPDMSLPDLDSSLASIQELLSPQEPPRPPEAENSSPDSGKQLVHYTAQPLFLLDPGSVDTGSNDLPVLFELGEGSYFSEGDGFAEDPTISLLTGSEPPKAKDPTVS

GCTCTC
binding signal (FEV): 1.47 fold enrichment (6-mer frequency, TF over GST control) | binding signal (ETV5): 1.28 fold enrichment (6-mer frequency, TF over GST control) | binding signal (HSF1): 1.42 fold enrichment (6-mer frequency, TF over GST control) | binding signal (SPIC): 1.33 fold enrichment (6-mer frequency, TF over GST control) | binding signal (ELF4): 1.45 fold enrichment (6-mer frequency, TF over GST control) | binding signal (ELK4): 1.56 fold enrichment (6-mer frequency, TF over GST control) | binding signal (ETV2): 1.61 fold enrichment (6-mer frequency, TF over GST control) | binding signal (ELF3): 1.35 fold enrichment (6-mer frequency, TF over GST control) | binding signal (CRX): 1.24 fold enrichment (6-mer frequency, TF over GST control) | binding signal (ETV1): 1.57 fold enrichment (6-mer frequency, TF over GST control) | binding signal (ERF): 1.42 fold enrichment (6-mer frequency, TF over GST control) | binding signal (ETV3L): 1.52 fold enrichment (6-mer frequency, TF over GST control) | binding signal (ETS2): 1.51 fold enrichment (6-mer frequency, TF over GST control) | binding signal (SPDEF): 1.12 fold enrichment (6-mer frequency, TF over GST control) | binding signal (ETV7): 1.25 fold enrichment (6-mer frequency, TF over GST control) | binding signal (ELF5): 1.2 fold enrichment (6-mer frequency, TF over GST control) | binding signal (ETV3): 1.48 fold enrichment (6-mer frequency, TF over GST control) | binding signal (ETV6): 1.43 fold enrichment (6-mer frequency, TF over GST control)
